Out of some 330,000 compounds screened, about 10,000 (3%) were called active.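 How the source made its calls: active means inhibition of at least 50% at 8 µM in the primary screen; inactive means the rest.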 What follows is part of a selection rich in actives, with near analogues and random picks from the rest.
What follows are molecules tested against Protein Mdm4 (Homo sapiens) + E3 ubiquitin-protein ligase Mdm2 (Homo sapiens) (UniProt O15151+Q00987) (assay: disruptors of Mdm2/MdmX RING complex – cell-based, luminescence, split luciferase, SaOS-2, uHTS, primary screen (AID 485346)). Conditions: SaOS-2 split-luciferase Mdm2/MdmX complementation, at 8 µM, hits give high values.
Chain of Protein Mdm4 (Homo sapiens) + E3 ubiquitin-protein ligase Mdm2 (Homo sapiens) (O15151 whole entry, looked up): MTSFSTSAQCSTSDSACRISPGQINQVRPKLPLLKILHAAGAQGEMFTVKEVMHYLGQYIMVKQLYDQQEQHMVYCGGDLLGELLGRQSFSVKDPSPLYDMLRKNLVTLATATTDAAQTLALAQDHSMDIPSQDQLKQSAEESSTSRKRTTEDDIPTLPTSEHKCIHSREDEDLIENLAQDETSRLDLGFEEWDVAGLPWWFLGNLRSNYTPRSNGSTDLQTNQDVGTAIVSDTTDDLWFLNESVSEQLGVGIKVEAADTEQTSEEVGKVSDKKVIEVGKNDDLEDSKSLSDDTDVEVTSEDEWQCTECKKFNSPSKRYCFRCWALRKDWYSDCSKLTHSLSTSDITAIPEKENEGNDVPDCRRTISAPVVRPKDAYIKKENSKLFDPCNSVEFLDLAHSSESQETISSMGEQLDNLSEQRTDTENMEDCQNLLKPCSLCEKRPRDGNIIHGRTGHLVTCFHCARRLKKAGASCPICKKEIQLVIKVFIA
Chain of Protein Mdm4 (Homo sapiens) + E3 ubiquitin-protein ligase Mdm2 (Homo sapiens) (Q00987 whole entry, looked up): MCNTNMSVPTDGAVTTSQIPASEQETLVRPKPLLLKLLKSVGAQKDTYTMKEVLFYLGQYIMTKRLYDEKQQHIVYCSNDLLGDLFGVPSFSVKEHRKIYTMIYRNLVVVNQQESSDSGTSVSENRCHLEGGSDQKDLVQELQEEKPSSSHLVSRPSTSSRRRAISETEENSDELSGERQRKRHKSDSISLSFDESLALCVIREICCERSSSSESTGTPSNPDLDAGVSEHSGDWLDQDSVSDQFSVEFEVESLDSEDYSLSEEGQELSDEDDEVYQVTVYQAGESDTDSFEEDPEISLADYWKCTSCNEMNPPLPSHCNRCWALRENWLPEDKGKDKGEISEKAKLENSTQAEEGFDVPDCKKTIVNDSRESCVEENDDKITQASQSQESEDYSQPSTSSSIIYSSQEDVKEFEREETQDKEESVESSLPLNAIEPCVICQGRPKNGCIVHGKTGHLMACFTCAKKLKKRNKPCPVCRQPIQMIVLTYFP

inhibition, active:
Nc1ccc(C(=O)Nc2ccccc2N)cc1 54.8%
O=S(=O)([N-]c1nc2ccccc2nc1-[n+]1ccc(Cc2ccccc2)cc1)c1ccc(Br)s1 71.9%
CCCn1nc(C(=O)Nc2ccc3nc(C)sc3c2)c2ccccc2c1=O 65.5%
COc1ccc(-c2cc(C(=O)N(C)Cc3ccc(OC)c(OC)c3OC)c3ccccc3n2)cc1OC 63.2%
CCN(CCCNC(=O)c1ccc2c(c1)NC(=O)CN2C)c1cccc(C)c1 82.6%
O=C(CCCN1C(=O)/C(=C/c2cccs2)SC1=S)Nc1ccc(O)cc1 62.6%
CCN(CCCNC(=O)CSc1cc(=O)n(C)c2cc(Cl)ccc12)Cc1ccccc1 54.7%
C/C(=N\NC(=O)c1ccccc1F)c1ccccn1 64.2%
O=C1Nc2cc(C(=O)N3CCC(N4CCCCC4)CC3)ccc2S/C1=C\c1ccccc1 54.5%
Cc1nc(N2CCN(c3ccccn3)CC2)c2c(C)c(C(=O)Nc3ccc(F)c(Cl)c3)sc2n1 61.2%
C=CCn1c(SCc2c(C)noc2C)nc2sc3c(c2c1=O)CCC(C)C3 (stereo not given) 52.5%
COc1c(C)c2c(c(O)c1C/C=C(\C)CCC(=O)O)C(=O)OC2 97.1%
Oc1c(Cl)cc(Cl)c(Cl)c1Cc1c(O)c(Cl)cc(Cl)c1Cl 95%
COc1ccccc1N1CCN(C(=O)c2cc(=O)c3cc(C)cc(C)c3o2)CC1 63.5%
COc1cc(OC)c2c(-c3cccc(-c4cccc(N)c4)c3)cc(=O)oc2c1 75%
CCOc1cc(-c2cc(-c3ccc(NC(C)=O)cc3)nc(N)c2C#N)ccc1O 62.3%

inhibition, inactive:
Brc1c(CSc2nncc3ccccc23)nc2ccccn12 21.7%
Cc1ccc(NC(=O)c2ccc(CSc3ncnc4nc[nH]c34)cc2)c(C)c1 -2.54%
CC(C)(C)OC(=O)C[C@H]1C/C=C\C[C@@H](CC(=O)N[C@H](CO)Cc2ccccc2)C(=O)NC[C@@H](c2ccccc2)OC1=O 9.47%
CSc1ccc(-c2c(C#N)c(N)nc3c2c(C)nn3-c2ccccc2)cc1 40.5%
CCOC(=O)c1ccc(NC(=O)c2cccnc2)cc1 -5.28%
C/C(=N/Nc1ccc(Cl)cc1)c1cnnc(-c2ccccc2)n1 -8.35%
Cc1cc(NC(=O)CSc2nc(C(C)C)nc3sc4c(c23)CCC(C)C4)no1 (stereo not given) 48.9%
Cc1nnc(NC(=O)c2ccc3nccnc3c2)s1 6.88%
O=C1/C(=C\Nc2ccccc2)CCN1c1ncccn1 -11.4%
C=CCN1C(=O)C(O)(CC(=O)c2ccc(Cl)cc2)c2ccccc21 (stereo not given) 4.99%
CC(NC(=O)c1cccc(S(=O)(=O)N2CCc3ccccc3C2)c1)c1ccco1 (stereo not given) 3.48%
O=C(COC(=O)c1cnccn1)Nc1ccc(Cl)cc1C(F)(F)F -11.4%
CSc1ccccc1NC(=O)COC(=O)CCCOc1ccc(C)cc1 2.26%
Cc1ccc(-c2cn3cc([N+](=O)[O-])ccc3n2)cc1 -68.9%
CCC(C)c1ccc(NC(=S)N2CCCC2)cc1 (stereo not given) 17.9%
Cc1cccc(NS(=O)(=O)c2cccc(C(=O)NNC(=O)c3ccccc3O)c2)c1 46%
O=C(/C=C/c1ccc(Cl)cc1)Nc1ccc(S(=O)(=O)Nc2ncccn2)cc1 0.48%
CC[C@@]1(C(=O)OC)N[C@H](CN(C)C(C)=O)[C@@H]2C(=O)N(C)C(=O)[C@@H]21 -30.9%
Cc1cc(C)cc(NC(=O)C(c2ccccc2)N2CCN(CC(=O)N3CCCC3)CC2)c1 (stereo not given) 24%
N#Cc1cccc(NC(=O)C2CCCN(C(=O)c3ccc(Cl)cc3)C2)c1 (stereo not given) 27.2%
CCC(C)c1ccccc1NC(=O)CN(C)CC(=O)Nc1ccccc1SC (stereo not given) 9.56%
CC1CN(C(=S)Nc2ccccc2F)CC(C)O1 (stereo not given) 28.4%
Cc1cccc(C(=O)N2CCCC(Nc3ccc(C(C)C)cc3)C2)n1 (stereo not given) -5.26%
COCCCNC(=S)N(CCN(C)C)Cc1cc2cc3c(cc2[nH]c1=O)OCCO3 -4.07%
CCOC(=O)c1ccc2c(c1)nc(C)n2CC -24.3%
CCn1nccc1C(=O)Nc1ccc(Cl)c(Cl)c1 28.3%
O=C(CNC(=O)c1ccccc1Br)NNC(=O)c1cccs1 4.78%
CCC(C(=O)NCc1cccnc1)n1nc(C)c2sc3ccccc3c2c1=O (stereo not given) 20.9%
COc1ccccc1C(=O)COC(=O)CSCC(=O)Nc1cc(C)on1 9.62%
COc1cccc(NC(=O)CCc2nnc3ccc(N4CCC(C)CC4)nn23)c1 6.23%
CC1(C(=O)N/N=C/c2cc3c(cc2Br)OCO3)CC1(Br)Br (stereo not given) 31.2%
COc1ccccc1NS(=O)(=O)c1ccc(C(=O)N2CCN(c3ccccc3O)CC2)cc1 19.3%
c1ccc(-c2nccc(-c3ccc(-n4cnc5ccccc54)cc3)n2)nc1 28.4%
O=C(NCc1ccccc1)C1C(=O)N(Cc2ccccc2)C(=O)C1C1(O)CCCC1 (stereo not given) 13%
COc1ccc(CCNC(=O)C2CCCN(S(=O)(=O)c3ccc(OC)cc3)C2)cc1 (stereo not given) 31.8%
COc1cc(NC(=O)c2ccc(CNc3c(N4CCCC4)c(=O)c3=O)cc2)cc(OC)c1OC -9.99%
O=C(CCc1nc2ccccc2c(=O)[nH]1)OCC(=O)c1cccc(Cl)c1 30.6%
COc1ccccc1N1CCN(c2ccc([N+](=O)[O-])nc2)CC1 16.1%
COc1ccc(CNC(=O)COC(=O)c2sccc2C)cc1OC 14.3%
O=C1CSC(c2ccc(Cl)cc2)N1 (stereo not given) -16.7%
Cc1ccc(C)c(NC(CC(=O)c2ccccc2)C(=O)OCC(=O)c2cccs2)c1 (stereo not given) -9.67%
O=c1[nH]cccc1-c1nc2ccccc2n1Cc1ccc(Cl)cc1 -9.95%
O=S(=O)(Nc1nccs1)c1ccc2c(c1)OCCO2 12.5%
O=c1c2cc(Br)ccc2nc(-c2cccc(Cl)c2)n1O 40.4%
COc1ccc(Cl)cc1NC(=O)CN(C)C(=O)c1ccc2n[nH]nc2c1 10.7%
CC(C)c1ccc(-c2noc(C3CCCN(S(C)(=O)=O)C3)n2)cc1 (stereo not given) 2.01%
COc1ccc(N2CCN(C(=O)CN3C(=O)COc4ccccc43)CC2)cc1 -8.57%
CCOC(=O)CNc1nc2ccccc2n2c(C)nnc12 1.6%
CC(Oc1ccccc1)C(=O)NN1Cc2ccccc2C1=N (stereo not given) 16.1%
CCNCCC(=O)N1c2ccccc2Sc2ccc(NC(=O)OCC)cc21 11.1%
CC(=O)Nc1ccc(NC(=O)C(NS(=O)(=O)c2ccc3c(c2)OCCO3)C(C)C)cc1 (stereo not given) 1.24%
O=C(CSc1ccc(-c2ccc(Br)cc2)nn1)NCC1CCCO1 (stereo not given) -18.5%
CC(C)c1nnc(NC(=O)C2CC(=O)N(CCc3ccc(F)cc3)C2)s1 (stereo not given) -16.4%
CCCn1c2ccccc2c2cnn(CC(=O)NCCCN3CCCCC3CC)c(=O)c21 (stereo not given) 24%
Cc1noc(C)c1C(=O)NCC1COc2ccccc2O1 (stereo not given) 26.4%
CC1=C(C)CC(C(=O)NNC(=O)c2csc3c2CCC(C(C)(C)C)C3)C(C(=O)O)C1 (stereo not given) 7.93%
Fc1ccc(N2N=C(c3cccs3)CC2c2ccco2)c(F)c1 (stereo not given) 2.13%
CCOc1ccc(C(C)C)cc1S(=O)(=O)n1nc(C)cc1C 13.1%
Cc1ccc(C(C(=O)NCC2CCCO2)N(C(=O)c2snc(C(N)=O)c2N)c2ccc(C(C)C)cc2)o1 (stereo not given) -3.18%
CC[C@]12c3[nH]c4ccc(Cl)cc4c3CCN1C(=O)[C@@H](CC(=O)NCCCOC)C[C@@H]2C(=O)N1CCN(C(=O)c2ccco2)CC1 2.9%
CC(C)(Oc1ccc(C2CC2(Cl)Cl)cc1)C(=O)O (stereo not given) 26.9%
COC(=O)c1ccc(NC(=O)c2ccccc2NS(=O)(=O)c2ccccc2)cc1 36.9%
CCCC1C(=O)N2C(N(C)C)=Nc3ccc(C)cc3N2C1=O (stereo not given) 15.1%
Cc1cc(C)c(S(=O)(=O)N2C=CC(C(F)(F)F)=NCC2)c(C)c1 17.6%

Source: PubChem BioAssay AID485346 (Sanford-Burnham Center for Chemical Genomics, 2010)
